The supplement of paper PMC13380429

System: Vero E6 infected with SARS-CoV-2
Assay: inhibition of SARS-CoV-2 cytopathic effect; higher = more antiviral protection, active = above 15
Details: 48 h

Measured: inhibition of SARS-CoV-2 cytopathic effect

O=C(c1ccc(F)c(F)c1Nc1ccc(I)cc1F)N1CC(O)([C@@H]2CCCCN2)C1 [cobimetinib]
inactive: 1 nM -0.38% | 8.33 nM -3.42% | 100 nM -9.73% | 833.33 nM -11.8% | 10000 nM -12.2%

CC/C(=C(\c1ccccc1)c1ccc(OCCN(C)C)cc1)c1ccccc1 [tamoxifen]
inactive: 1 nM -0.39% | 8.33 nM 1.81% | 100 nM 0.36% | 833.33 nM 0.06% | 10000 nM 11.2%

O=C(O)[C@H](Cc1c[nH]c2ccccc12)N1C(=O)c2ccccc2C1=O
inactive: 1 nM 2.9% | 8.33 nM 3.8% | 100 nM -0.51% | 833.33 nM -0.14% | 10000 nM 0.14%

COc1cccc(N2CCN(C3=Nc4c(F)cccc4[C@H](CC(=O)O)N3c3cc(C(F)(F)F)ccc3OC)CC2)c1 [letermovir]
inactive: 1 nM -1.18% | 8.33 nM 0.62% | 100 nM 0.16% | 833.33 nM 0.96% | 10000 nM 1.82%

CCN(CC)Cc1ccc(C(=O)N(CCc2ccccc2OC)[C@@H]2CCNC2)cc1
inactive: 1 nM -1.07% | 8.33 nM -4.2% | 100 nM -1.66% | 833.33 nM -1.07% | 10000 nM -1.55%

O=C(O)Cn1c2c(c3cc(F)ccc31)CN(C(=O)c1cccc3ccccc13)CC2 [setipiprant]
inactive: 1 nM -1.54% | 8.33 nM -1.86% | 100 nM -0.37% | 833.33 nM -0.82% | 10000 nM -0.76%

N[C@@H](Cc1cc(CP(=O)(O)O)cc(-c2ccccc2Cl)c1)C(=O)O
inactive: 1 nM 8.76% | 8.33 nM 0.31% | 100 nM 1.79% | 833.33 nM 1.85% | 10000 nM 1.74%

COc1cnc(NS(=O)(=O)c2ccc(N)cc2)nc1 [sulfameter]
inactive: 1 nM -0.38% | 8.33 nM 1.1% | 100 nM 0.11% | 833.33 nM 0.46% | 10000 nM 2.89%

CN(C)c1ccc(-c2nc3c(N4CCN(CC(=O)Nc5nccs5)CC4)c(Cl)cnc3[nH]2)cc1
inactive: 1 nM 0.9% | 8.33 nM -0.82% | 100 nM -1.07% | 833.33 nM 0.5% | 10000 nM 13.9%

CNc1nc(C)nc(N[C@H]2CCC[C@@H](C(=O)NCc3ccc(C#N)cc3C(F)(F)F)C2)n1
inactive: 1 nM 1.51% | 8.33 nM -1.43% | 100 nM -0.92% | 833.33 nM -0.12% | 10000 nM -2.39%

Oc1c(Br)cc(Br)c2cccnc12 [broxyquinoline]
inactive: 1 nM -1.46% | 8.33 nM 2.01% | 100 nM -2.42% | 833.33 nM -2.35% | 10000 nM -5.91%

CC[C@@H](c1ccc(F)c(F)c1)n1c(C(=O)OC)c(-c2ccno2)[nH]c1=S
inactive: 1 nM 1.31% | 8.33 nM 2.77% | 100 nM 1.18% | 833.33 nM 1.19% | 10000 nM -0.12%

Cc1c(NC(=O)c2cccnc2)c(=O)n(-c2ccccc2)n1C [nifenazone]
inactive: 1 nM -4.14% | 8.33 nM 0.87% | 100 nM 1.34% | 833.33 nM -1.46% | 10000 nM 0.61%

C[n+]1cc2c3c(ccc2c2ccc4cc5c(cc4c21)OCO5)OCO3 [sanguinarium-chloride]
inactive: 1 nM 0.27% | 8.33 nM 0.22% | 100 nM -1.52% | 833.33 nM 2.52% | 10000 nM -25.4%

Cc1nnc2n1-c1sc(CCC(=O)N3CCOCC3)cc1C(c1ccccc1Cl)=NC2 [apafant]
active: 10000 nM 29%
inactive: 1 nM 2.67% | 8.33 nM -1.44% | 100 nM 0.93% | 833.33 nM 1.94%

O=C(O)CCCNC(=O)c1cccnc1 [pikamilone]
inactive: 1 nM 0.18% | 8.33 nM -2.74% | 100 nM -0.01% | 833.33 nM 0.63% | 10000 nM -1.86%

CC1=C(/C=C/C(=C/C=C/C(C)=C/C(=O)O)c2ccc(C)cc2)C(C)(C)CCC1
inactive: 1 nM 0.94% | 8.33 nM 2.92% | 100 nM 1% | 833.33 nM 1.71% | 10000 nM 6.23%

C[N+](C)(C)CC(O)CC(=O)[O-] (stereo not given) [carnitine-(D/L)]
inactive: 1 nM -1.88% | 8.33 nM -0.98% | 100 nM 0.43% | 833.33 nM 3.52% | 10000 nM 5.12%

OC[C@H]1O[C@@H](Oc2cc(O)cc(/C=C/c3ccc(O)cc3)c2)[C@H](O)[C@@H](O)[C@@H]1O [polydatin]
inactive: 1 nM -1.01% | 8.33 nM -1.06% | 100 nM 1.77% | 833.33 nM 9.49% | 10000 nM 2.31%

Nc1nc2[nH]cnc2c(=S)[nH]1 [thioguanine]
inactive: 1 nM -0.56% | 8.33 nM -0.26% | 100 nM 1.4% | 833.33 nM 2.65% | 10000 nM 5.44%

CC(=O)[C@H]1CC[C@H]2[C@@H]3CC[C@H]4C[C@](C)(O)CC[C@]4(C)[C@H]3CC[C@]12C [ganaxolone]
inactive: 1 nM -0.23% | 8.33 nM 4.47% | 100 nM 1.85% | 833.33 nM 0.7% | 10000 nM 0.84%

CN1CCc2c(c3ccccc3n2Cc2ccccc2)C1 [mebhydrolin]
inactive: 1 nM -0.15% | 8.33 nM 2.44% | 100 nM 1.76% | 833.33 nM -0.47% | 10000 nM -1.08%

CCCCCCCN(CC)CCC[C@@H](O)c1ccc(NS(C)(=O)=O)cc1 (racemic) [ibutilide]
inactive: 1 nM -3.47% | 8.33 nM -2.14% | 100 nM -2.19% | 833.33 nM 0.97% | 10000 nM -2.22%

CNC(=O)c1cnn(-c2nc(N)c3ncn([C@@H]4O[C@H](CO)[C@@H](O)[C@H]4O)c3n2)c1 [regadenoson]
inactive: 1 nM 1.53% | 8.33 nM 0.87% | 100 nM 3.4% | 833.33 nM -1.38% | 10000 nM -0.12%

O=C(c1cccc(Br)c1)N1CCC(N2CCCC2)CC1
inactive: 1 nM -0.38% | 8.33 nM 1.79% | 100 nM -0.46% | 833.33 nM 2.16% | 10000 nM -0.32%

Cc1[nH]c(=O)c(C#N)cc1-c1ccncc1 [milrinone]
inactive: 1 nM 1.1% | 8.33 nM -2.54% | 100 nM -1.13% | 833.33 nM -1.41% | 10000 nM 0.27%

Cc1ccc2c(=O)c3ccccc3n(CCCN)c2c1C
inactive: 1 nM 3.67% | 8.33 nM 4.23% | 100 nM -0.41% | 833.33 nM 1.46% | 10000 nM -13.1%

CC(C)(C(=O)O)c1ccc(C(O)CCCN2CCC(C(O)(c3ccccc3)c3ccccc3)CC2)cc1 (stereo not given) [fexofenadine]
inactive: 1 nM 0.81% | 8.33 nM -0.73% | 100 nM -0.49% | 833.33 nM 1.17% | 10000 nM 2.18%

c1ccc2c(c1)CCCc1cc(NCCN3CCOCC3)nnc1-2
inactive: 1 nM 0.07% | 8.33 nM 1.77% | 100 nM 1.8% | 833.33 nM 1.51% | 10000 nM 0.84%
